According to PubChem BioAssay (EPA / NIEHS):
Results filed as inconclusive are left out. Calls of active or inactive are those of the source. Rule for the calls, unless noted: active = hit-call score of the fitted dose curve at least 0.9, where 1 is the maximum; inactive = score below 0.9.

Assays:
[1] = biological target: Hepatocyte nuclear factor 3-beta (Homo sapiens) (UniProt Q9Y261); assay: ATG_FoxA2_CIS: Attagene CIS-FACTORIAL HepG2 Assay for human Forkhead box A2 (FOXA2) (AID 2282942); details: HepG2 cis-reporter transcription factor activity, 24 h; actives raise or lower the signal
Outline: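 In transiently transfected human HepG2 cells, promoter-driven reporter mRNA levels after 24 h chemical exposure are determined via RT-PCR with capillary electrophoresis. DMSO serves as baseline for bidirectional fitting.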

[2] = ATG_M_32_CIS: Attagene CIS-FACTORIAL HepG2 Assay for M32 Transcription Factor (Internal Marker) (AID 2282949); details: HepG2 Attagene cis-factorial M32 reporter, mRNA; actives raise or lower the signal;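 note: background control marker of the multiplexed CIS panel rather than a real target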
Outline: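 Fluorescent capillary electrophoresis peaks of HpaI-digested, FAM-labelled RT-PCR reporter products give the signal. Source: transiently transfected human liver HepG2 cells, 24 h after chemical dosing; bidirectional fitting against DMSO.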

[3] = biological target: Hypoxia-inducible factor 1-alpha (Homo sapiens) (UniProt Q16665); assay: ATG_HIF1a_CIS: Attagene CIS-FACTORIAL HepG2 Assay for human Hypoxia Inducible Factor 1 (HIF1A) (AID 2282951); details: HepG2 Attagene cis-factorial HIF1a reporter transcription; actives raise or lower the signal
Outline: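 In this multiplexed cell assay, HepG2 cells bearing transfected cis reporters are dosed for 24 h and reporter mRNA is read by RT-PCR plus capillary electrophoresis; signal increases and decreases are both scored against DMSO.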

[4] = biological target: Hepatocyte nuclear factor 6 (Homo sapiens) (UniProt Q9UBC0); assay: ATG_HNF6_CIS: Attagene CIS-FACTORIAL HepG2 Assay for human Hepatocyte Nuclear Factor 6 (HNF6) (AID 2282952); details: HepG2 Attagene cis-factorial HNF6 reporter transcription; actives raise or lower the signal
Outline: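 HepG2, transient MRTU transfection (cis promoters); 24 h chemical exposure; total RNA → oligo(dT) RT → PCR → 6-FAM labelling → HpaI cut → CE; bidirectional fit vs DMSO.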

[5] = biological target: Heat shock factor protein 1 (Homo sapiens) (UniProt Q00613); assay: ATG_HSE_CIS: Attagene CIS-FACTORIAL HepG2 Assay for human Heat Shock Transcription Factor 1 (HSE) (AID 2282953); details: HepG2 HSE cis-reporter, Attagene RNA transcription; actives raise or lower the signal
Outline: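 Liver-derived HepG2 cells carry transiently introduced multiple reporter units governed by cis promoters. Reporter RNA measured 24 h post-dose through reverse transcription, PCR amplification, fluorescent labelling and capillary electrophoresis, normalised to DMSO.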

[6] = ATG_RORE_CIS: Attagene CIS-FACTORIAL HepG2 Assay for human RAR-related Orphan Receptor Element (RORE) (AID 2282959); details: HepG2 Attagene cis-factorial RORE reporter, mRNA; actives raise or lower the signal
Outline: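 Fluorescence intensity of reporter-specific cDNA fragments, separated by capillary electrophoresis, gives the signal. Source: HepG2 liver cells transiently transfected with cis-element reporters and exposed 24 h; DMSO-normalized bidirectional fit.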

[7] = ATG_TAL_CIS: Attagene CIS-FACTORIAL HepG2 Assay for human TAL Basal Promoter (AID 2282966); details: HepG2 Attagene cis-factorial TAL promoter reporter; actives raise or lower the signal;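 note: background control endpoint measuring basal TAL promoter reporter mRNA not a specific factor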
Outline: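 Fluorescence of labelled reporter cDNA fragments, resolved by capillary electrophoresis, gave the readout. Human HepG2 liver cells carried transiently transfected cis-element reporter units and were treated for 24 hours; activity was fitted bidirectionally against DMSO.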

[8] = ATG_TGFb_CIS: Attagene CIS-FACTORIAL HepG2 Assay for human Transforming Growth Factor (TGF) (AID 2282967); details: HepG2 Attagene CIS TGFb reporter, mRNA transcription; actives raise or lower the signal
Outline: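 Liver HepG2 line, cis-factorial reporter panel, 24 h dosing. Quantitation: RT-PCR products labeled with 6-FAM, cut with HpaI, resolved by capillary electrophoresis; DMSO-referenced bidirectional analysis.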

[9] = biological target: X-box-binding protein 1 (Homo sapiens) (UniProt P17861); assay: ATG_Xbp1_CIS: Attagene CIS-FACTORIAL HepG2 Assay for human X-box Binding Protein 1 (XBP1) (AID 2282972); details: HepG2 XBP1 cis-element reporter, Attagene multiplex; actives raise or lower the signal
Outline: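 HepG2 cells transiently transfected with cis-regulated multiple reporter transcription units; endogenous transcription factor activity measured 24 hours after chemical dosing. Reporter mRNA quantified by RT-PCR, 6-FAM primer extension, HpaI digestion and capillary electrophoresis; bidirectional fitting versus DMSO.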

[10] = ATG_M_32_TRANS: Attagene TRANS-FACTORIAL HepG2 Assay for M32 Transcription Factor (Internal Marker) (AID 2282984; active = hit-call score of the fitted dose curve at least 0.9, where 1 is the maximum;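 note: transcript level of a background control reporter unit measured by RT-PCR and capillary electrophoresis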); details: HepG2 Attagene TRANS M32 internal marker reporter
Outline: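 Human hepatoma HepG2, transient MRTU transfection, 24 h treatment. RNA → RT-PCR → fluorescent primer extension → HpaI digest (2 h, 37 C) → CE. Positive-direction fit vs DMSO.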

[11] = biological target: Transcriptional activator Myb (Homo sapiens) (UniProt P10242); assay: ATG_Myb_CIS: Attagene CIS-FACTORIAL HepG2 Assay for human Myeloblastosis (Myb) Proto-Oncogene Transcription Factor (AID 2282986); details: HepG2 Attagene CIS-FACTORIAL Myb reporter transcription; actives raise or lower the signal
Outline: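 Fluorescence signals from capillary electrophoresis of RT-PCR-amplified reporter cDNA give the read-out. Cells: HepG2 transfected with multiple cis-regulated reporter units. Exposure lasts 24 hours; DMSO defines baseline for gain or loss of signal.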

[12] = biological target: Nuclear respiratory factor 1 (Homo sapiens) (UniProt Q16656); assay: ATG_NRF1_CIS: Attagene CIS-FACTORIAL HepG2 Assay for human Nuclear Respiratory Factor 1 (NRF1) Orphan Gene (AID 2282987); details: HepG2 NRF1 cis-element reporter, Attagene multiplex; actives raise or lower the signal
Outline: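 Transcriptional reporter readout, one component of a 52-endpoint multiplexed HepG2 panel. Exposure 24 h; mRNA detected via RT-PCR and fluorescent capillary electrophoresis; fitting in both directions against DMSO.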

[13] = ATG_NFI_CIS: Attagene CIS-FACTORIAL HepG2 Assay for human Nuclear Factor I (NFI) (AID 2282989); details: HepG2 cis-regulatory reporter, NFI response element transcription; actives raise or lower the signal
Outline: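 Transfected HepG2 liver cells, exposed 24 h, supplied total RNA for oligo(dT) reverse transcription and reporter-specific PCR. Labelled, HpaI-cut fragments were sized by capillary electrophoresis; DMSO set the baseline for bidirectional fitting.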

[14] = biological target: Myc proto-oncogene protein (Homo sapiens) (UniProt P01106); assay: ATG_Myc_CIS: Attagene CIS-FACTORIAL HepG2 Assay for human Myelocytomatosis (Myc) Proto-Oncogene Transcription Factor (AID 2282990); details: HepG2, Attagene cis-reporter transcription factor activity; actives raise or lower the signal
Outline: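 HepG2 cells transiently transfected with multiple cis-promoter-driven reporter transcription units, so endogenous TF activity is read. After 24 h compound exposure, reporter mRNA was quantified by RT-PCR, 6-FAM labelling, HpaI digestion and capillary electrophoresis; bidirectional fit versus DMSO.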

[15] = ATG_NF_kB_CIS: Attagene CIS-FACTORIAL HepG2 Assay for human Nuclear Factor Kappa B (NF-kB) (AID 2282991); details: HepG2 Attagene cis-factorial NF-kB reporter mRNA; actives raise or lower the signal
Outline: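 HepG2, transient multi-reporter transfection, cis promoter elements (endogenous TFs). 24 h exposure. Total RNA → RT → PCR → 6-FAM label → HpaI → CE. Gain/loss vs DMSO.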

[16] = ATG_NRF2_ARE_CIS: Attagene CIS-FACTORIAL HepG2 Assay for human Nuclear Factor Erythroid 2 Related Factor 2 (NFR2) response to Antioxidant Response Elements (ARE) (AID 2282992); details: HepG2 Attagene ARE/NRF2 reporter, transcription factor activity; actives raise or lower the signal;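 for AC50: reporter mRNA level measured by RT-PCR and capillary electrophoresis fluorescence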
Outline: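 HepG2 cells transiently transfected with multiplexed cis-regulated reporter transcription units measure endogenous transcription factor activity. Reporter mRNA at 24 h is quantified by RT-PCR, fluorescent labelling and capillary electrophoresis, with bidirectional fitting relative to DMSO.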

[17] = ATG_XTT_Cytotoxicity: Cytotoxicity Assessment in the Attagene TRANS-FACTORIAL HepG2 Assay (AID 2283584; active = hit-call score of the fitted dose curve at least 0.9, where 1 is the maximum)
Outline: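 Cells: human HepG2, transiently transfected with MRTU reporter constructs. Exposure 24 h. Readout: XTT, cell number. Baseline/neg ctrl DMSO; loss-of-signal scored.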

[18] = biological target: Nuclear receptor subfamily 1 group I member 2 (Homo sapiens) (UniProt O75469); assay: ATG_PXR_TRANS: Attagene TRANS-FACTORIAL HepG2 Assay for human Pregnane X Receptor (PXR) (AID 2283008; active = hit-call score of the fitted dose curve at least 0.9, where 1 is the maximum)
Outline: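 HepG2 cells transiently transfected with multiple reporter units, here a PXR-GAL4 chimera driving a GAL4-UAS reporter; 24 h compound exposure. Reporter mRNA measured by RT-PCR, FAM labelling and capillary electrophoresis; gain of signal fitted against DMSO baseline.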

[19] = biological target: Cellular tumor antigen p53 (Homo sapiens) (UniProt P04637); assay: ATG_p53_CIS: Attagene CIS-FACTORIAL HepG2 Assay for human p53 Transcription Factor (AID 2282994); details: HepG2 p53 cis-element reporter, Attagene mRNA; actives raise or lower the signal
Outline: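 HepG2 cells transiently transfected with multiplexed cis-regulated reporter transcription units read endogenous TF activity. After 24 h compound exposure, reporter mRNA was quantified by RT-PCR, fluorescent labelling, HpaI digestion and capillary electrophoresis; bidirectional fits versus DMSO baseline.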

Measured: AC50

Sequence of Hepatocyte nuclear factor 3-beta (Homo sapiens) (Q9Y261 whole entry, looked up): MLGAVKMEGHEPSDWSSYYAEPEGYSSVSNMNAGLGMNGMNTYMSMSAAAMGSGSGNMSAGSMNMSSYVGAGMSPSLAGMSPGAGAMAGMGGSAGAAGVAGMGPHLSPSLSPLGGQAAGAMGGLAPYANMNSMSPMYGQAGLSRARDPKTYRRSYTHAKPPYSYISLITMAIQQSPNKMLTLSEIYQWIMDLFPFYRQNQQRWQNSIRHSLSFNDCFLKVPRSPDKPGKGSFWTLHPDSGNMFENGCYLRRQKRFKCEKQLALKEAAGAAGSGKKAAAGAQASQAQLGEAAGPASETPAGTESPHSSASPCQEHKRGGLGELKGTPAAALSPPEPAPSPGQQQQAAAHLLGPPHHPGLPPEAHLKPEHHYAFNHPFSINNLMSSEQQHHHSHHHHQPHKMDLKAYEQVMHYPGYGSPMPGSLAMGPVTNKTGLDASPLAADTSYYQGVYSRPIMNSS
Sequence of Heat shock factor protein 1 (Homo sapiens) (Q00613 whole entry, looked up): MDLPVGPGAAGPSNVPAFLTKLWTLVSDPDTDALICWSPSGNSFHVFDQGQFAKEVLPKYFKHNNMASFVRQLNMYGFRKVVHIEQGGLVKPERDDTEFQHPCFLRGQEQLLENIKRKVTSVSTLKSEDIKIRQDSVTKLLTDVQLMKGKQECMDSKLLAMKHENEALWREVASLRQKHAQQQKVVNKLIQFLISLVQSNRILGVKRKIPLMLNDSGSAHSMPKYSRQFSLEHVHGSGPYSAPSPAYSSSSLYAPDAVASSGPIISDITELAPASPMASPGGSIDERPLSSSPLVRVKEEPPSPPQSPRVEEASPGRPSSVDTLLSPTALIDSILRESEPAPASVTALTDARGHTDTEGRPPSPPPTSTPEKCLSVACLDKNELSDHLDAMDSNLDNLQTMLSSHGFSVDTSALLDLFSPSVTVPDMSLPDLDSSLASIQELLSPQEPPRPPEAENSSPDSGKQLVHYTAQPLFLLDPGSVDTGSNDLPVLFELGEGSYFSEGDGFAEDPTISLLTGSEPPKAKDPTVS
Sequence of Hepatocyte nuclear factor 6 (Homo sapiens) (Q9UBC0 whole entry, looked up): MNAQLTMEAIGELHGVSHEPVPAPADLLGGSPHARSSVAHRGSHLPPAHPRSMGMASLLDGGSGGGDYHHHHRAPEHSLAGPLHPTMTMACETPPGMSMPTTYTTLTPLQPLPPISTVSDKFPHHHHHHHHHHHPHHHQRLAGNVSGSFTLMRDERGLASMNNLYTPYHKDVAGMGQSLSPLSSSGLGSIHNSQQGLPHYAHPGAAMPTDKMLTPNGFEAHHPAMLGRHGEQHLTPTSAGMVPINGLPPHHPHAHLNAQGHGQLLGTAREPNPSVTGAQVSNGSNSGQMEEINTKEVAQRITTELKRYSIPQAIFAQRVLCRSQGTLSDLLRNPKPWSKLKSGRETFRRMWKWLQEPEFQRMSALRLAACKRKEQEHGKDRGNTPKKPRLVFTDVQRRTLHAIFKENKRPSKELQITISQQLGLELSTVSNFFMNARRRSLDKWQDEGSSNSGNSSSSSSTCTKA
Sequence of X-box-binding protein 1 (Homo sapiens) (P17861 whole entry, looked up): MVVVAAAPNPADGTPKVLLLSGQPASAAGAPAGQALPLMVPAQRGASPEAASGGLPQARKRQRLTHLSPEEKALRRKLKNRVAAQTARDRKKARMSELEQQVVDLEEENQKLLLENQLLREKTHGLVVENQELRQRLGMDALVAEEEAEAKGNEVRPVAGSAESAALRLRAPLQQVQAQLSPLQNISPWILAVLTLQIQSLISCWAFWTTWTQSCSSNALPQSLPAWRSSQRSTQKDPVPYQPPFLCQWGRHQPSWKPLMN
Sequence of Nuclear respiratory factor 1 (Homo sapiens) (Q16656 whole entry, looked up): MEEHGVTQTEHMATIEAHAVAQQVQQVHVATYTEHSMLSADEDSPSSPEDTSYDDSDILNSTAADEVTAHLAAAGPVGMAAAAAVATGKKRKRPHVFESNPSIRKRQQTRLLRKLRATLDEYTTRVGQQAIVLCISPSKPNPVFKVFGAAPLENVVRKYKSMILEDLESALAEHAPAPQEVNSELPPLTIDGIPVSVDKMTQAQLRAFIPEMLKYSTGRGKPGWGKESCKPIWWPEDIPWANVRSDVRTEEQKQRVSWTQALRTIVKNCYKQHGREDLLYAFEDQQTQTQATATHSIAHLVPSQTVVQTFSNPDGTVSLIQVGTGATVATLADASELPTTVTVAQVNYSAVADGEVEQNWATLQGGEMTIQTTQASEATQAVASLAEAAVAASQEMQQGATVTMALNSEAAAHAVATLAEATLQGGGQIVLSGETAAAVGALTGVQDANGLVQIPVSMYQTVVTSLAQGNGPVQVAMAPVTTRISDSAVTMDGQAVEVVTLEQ
Sequence of Transcriptional activator Myb (Homo sapiens) (P10242 whole entry, looked up): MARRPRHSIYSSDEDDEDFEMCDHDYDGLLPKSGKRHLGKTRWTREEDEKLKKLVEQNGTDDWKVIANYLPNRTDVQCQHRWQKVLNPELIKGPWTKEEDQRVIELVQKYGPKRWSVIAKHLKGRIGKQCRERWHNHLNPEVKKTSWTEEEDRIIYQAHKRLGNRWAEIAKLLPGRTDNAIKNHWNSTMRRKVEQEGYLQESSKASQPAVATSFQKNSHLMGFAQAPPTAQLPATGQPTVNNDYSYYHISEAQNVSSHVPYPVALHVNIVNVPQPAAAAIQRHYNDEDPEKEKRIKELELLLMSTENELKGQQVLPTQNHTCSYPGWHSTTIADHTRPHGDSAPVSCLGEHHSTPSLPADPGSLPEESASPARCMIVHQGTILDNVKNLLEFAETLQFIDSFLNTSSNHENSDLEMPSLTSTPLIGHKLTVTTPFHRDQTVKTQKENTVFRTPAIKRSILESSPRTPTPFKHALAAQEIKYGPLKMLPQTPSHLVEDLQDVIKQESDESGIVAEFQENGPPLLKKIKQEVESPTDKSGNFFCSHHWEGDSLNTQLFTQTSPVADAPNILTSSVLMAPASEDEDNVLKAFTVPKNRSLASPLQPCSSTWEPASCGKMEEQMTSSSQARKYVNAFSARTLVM
Sequence of Hypoxia-inducible factor 1-alpha (Homo sapiens) (Q16665 whole entry, looked up): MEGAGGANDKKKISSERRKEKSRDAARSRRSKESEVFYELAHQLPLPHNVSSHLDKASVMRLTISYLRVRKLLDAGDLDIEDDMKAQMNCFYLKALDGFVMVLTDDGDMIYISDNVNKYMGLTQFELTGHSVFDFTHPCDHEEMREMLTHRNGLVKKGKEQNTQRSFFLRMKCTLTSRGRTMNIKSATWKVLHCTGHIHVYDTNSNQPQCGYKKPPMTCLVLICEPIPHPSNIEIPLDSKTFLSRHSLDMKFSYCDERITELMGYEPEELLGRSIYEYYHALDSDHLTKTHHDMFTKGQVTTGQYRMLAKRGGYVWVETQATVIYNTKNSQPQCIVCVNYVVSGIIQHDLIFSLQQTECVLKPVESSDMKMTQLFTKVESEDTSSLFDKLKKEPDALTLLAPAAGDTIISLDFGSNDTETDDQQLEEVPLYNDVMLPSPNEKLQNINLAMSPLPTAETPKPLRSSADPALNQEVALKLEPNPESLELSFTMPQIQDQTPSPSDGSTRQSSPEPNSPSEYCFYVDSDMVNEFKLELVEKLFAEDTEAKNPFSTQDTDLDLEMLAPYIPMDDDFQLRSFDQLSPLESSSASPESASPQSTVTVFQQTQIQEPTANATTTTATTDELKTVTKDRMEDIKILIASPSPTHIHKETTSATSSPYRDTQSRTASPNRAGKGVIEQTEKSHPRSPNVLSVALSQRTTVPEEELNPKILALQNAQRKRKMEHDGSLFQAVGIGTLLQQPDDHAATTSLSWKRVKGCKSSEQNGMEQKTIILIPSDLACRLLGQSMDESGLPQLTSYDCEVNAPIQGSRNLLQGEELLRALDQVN
Sequence of Myc proto-oncogene protein (Homo sapiens) (P01106 whole entry, looked up): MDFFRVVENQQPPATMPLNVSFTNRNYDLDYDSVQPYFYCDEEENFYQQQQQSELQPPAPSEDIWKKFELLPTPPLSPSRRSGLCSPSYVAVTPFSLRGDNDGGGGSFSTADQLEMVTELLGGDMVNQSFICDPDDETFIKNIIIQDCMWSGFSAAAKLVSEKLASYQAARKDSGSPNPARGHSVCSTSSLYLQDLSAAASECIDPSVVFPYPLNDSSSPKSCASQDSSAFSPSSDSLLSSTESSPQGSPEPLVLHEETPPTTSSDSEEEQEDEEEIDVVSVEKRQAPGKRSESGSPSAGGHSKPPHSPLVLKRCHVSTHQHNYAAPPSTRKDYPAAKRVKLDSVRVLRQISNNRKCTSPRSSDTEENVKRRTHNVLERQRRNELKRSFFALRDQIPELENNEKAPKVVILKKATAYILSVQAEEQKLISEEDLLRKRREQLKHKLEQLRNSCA
Sequence of Nuclear receptor subfamily 1 group I member 2 (Homo sapiens) (O75469 whole entry, looked up, the tested form may be a part): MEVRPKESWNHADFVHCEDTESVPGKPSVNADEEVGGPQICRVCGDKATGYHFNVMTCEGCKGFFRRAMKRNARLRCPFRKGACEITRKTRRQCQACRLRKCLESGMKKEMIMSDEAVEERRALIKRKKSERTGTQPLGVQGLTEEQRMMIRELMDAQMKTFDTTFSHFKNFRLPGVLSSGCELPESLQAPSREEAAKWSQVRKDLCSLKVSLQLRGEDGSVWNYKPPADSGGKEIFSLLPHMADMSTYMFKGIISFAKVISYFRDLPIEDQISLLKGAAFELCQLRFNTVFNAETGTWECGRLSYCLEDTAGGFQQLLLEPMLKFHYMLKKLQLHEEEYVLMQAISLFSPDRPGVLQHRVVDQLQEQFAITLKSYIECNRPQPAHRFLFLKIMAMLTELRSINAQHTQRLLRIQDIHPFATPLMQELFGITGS
Sequence of Cellular tumor antigen p53 (Homo sapiens) (P04637 whole entry, looked up): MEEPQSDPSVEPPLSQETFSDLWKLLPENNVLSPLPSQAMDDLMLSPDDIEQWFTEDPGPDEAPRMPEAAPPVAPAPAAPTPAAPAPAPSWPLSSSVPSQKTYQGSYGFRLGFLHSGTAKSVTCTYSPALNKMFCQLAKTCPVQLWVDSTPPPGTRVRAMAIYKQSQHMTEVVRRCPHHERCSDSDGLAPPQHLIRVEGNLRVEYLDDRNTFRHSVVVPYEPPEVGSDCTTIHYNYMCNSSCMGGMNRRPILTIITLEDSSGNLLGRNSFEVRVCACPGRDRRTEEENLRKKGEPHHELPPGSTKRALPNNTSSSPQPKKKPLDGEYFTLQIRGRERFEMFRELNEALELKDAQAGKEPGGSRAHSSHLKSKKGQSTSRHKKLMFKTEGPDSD

O=S(=O)(O)OOS(=O)(=O)O
not listed: [18] | [19]
inactive: all other assays above

CN1C(=O)CCS(=O)(=O)C1c1ccc(Cl)cc1 (centres undefined)
not listed: [1] | [3] | [7] | [16] | [19]
inactive: all other assays above

c1ccc(P(c2ccccc2)c2ccccc2)cc1
active: [16] 21.5 µM | [18] 6.89 µM
not listed: [2] | [17]
inactive: all other assays above

CC(C)(Cl)Cl
not listed: [6] | [16]
inactive: all other assays above

CC(C)CCCCCCCOP(=O)(Oc1ccccc1)Oc1ccccc1
active: [16] 19.5 µM | [18] 0.711 µM
inactive: all other assays above
